# The list is not random: actives were taken first. Their share in the collection is about 2.4%.
# Cruzain inh Det: inhibitors of Trypanosoma cruzi cruzain with detergent; P25779; purified cruzain, Z-FR-AMC fluorescence, 0.01% Triton; Potency, µM, for inactives: max response, negative = inhibition, usual class: inhibitors; hit rate 0.43% among 200,000;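 note: plate controls were neutral wells for no effect and buffer without enzyme for full effect; nearly all actives have a fitted effect of over 40% in size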
# Target sequence (P25779 123-467 limits assumed): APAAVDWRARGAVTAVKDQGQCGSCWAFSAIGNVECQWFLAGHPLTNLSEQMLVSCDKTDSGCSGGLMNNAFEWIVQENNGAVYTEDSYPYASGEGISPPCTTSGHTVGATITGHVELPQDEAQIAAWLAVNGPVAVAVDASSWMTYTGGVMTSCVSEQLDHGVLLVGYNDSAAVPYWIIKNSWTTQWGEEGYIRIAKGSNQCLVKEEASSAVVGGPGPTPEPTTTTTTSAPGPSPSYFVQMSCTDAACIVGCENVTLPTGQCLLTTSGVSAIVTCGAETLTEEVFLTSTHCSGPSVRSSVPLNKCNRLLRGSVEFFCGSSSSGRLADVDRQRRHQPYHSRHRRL
#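 Purified cruzain (1.5 nM final) was preincubated with compounds for 15 min at room temperature in 100 mM sodium acetate pH 5.5, 5 mM DTT, 0.01% Triton X-100. Reaction started with 2 uM Z-FR-AMC; AMC fluorescence change over 60 s gave activity.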
# Cruzain noTriton: cruzain (T. cruzi) inhibition without detergent | P25779 | purified cruzain, Z-FR-AMC fluorescence, no detergent | Potency, µM, without a hit: max response, negative = inhibition, hits mostly inhibitors | hit rate 2.3% among 200,000;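 note: plate controls were enzyme without inhibitor for no effect and buffer without enzyme for full effect; nearly all actives have a fitted effect of over 40% in size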
#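 Purified cruzain at 1.5 nM, pre-incubated 15 min with compound at room temperature in 100 mM sodium acetate pH 5.5, 5 mM DTT, 0.00005% Triton X-100. Reaction started with 2 uM Z-FR-AMC; AMC fluorescence increase over 60 s gives rate.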
# * hit, by the source's call; ? = inconclusive. Calls come from the whole dose curve; as a rule, active = well fitted curve in the direction sought with a large enough effect; inconclusive = small, poorly fitted or top-dose-only effect, or another doubt; inactive = no such curve, though single readings can be large; an effect the other way counts as inactive or inconclusive. Potency is the fitted concentration of half-maximal effect.
SMILES,Cruzain inh Det,Cruzain noTriton
Cc1ccc(Cl)cc1N1CCN(C(c2ccc(C#N)cc2)c2nnnn2C2CCCC2)CC1 (configuration not stated),2%,20µM*
COc1ccccc1N1CCN(C(=O)c2c(C)oc3ncn(C)c(=O)c23)CC1,-1%,3%
Cc1oc2ncn(CC(C)C)c(=O)c2c1C(=O)N1CCN(c2ccc(F)cc2)CC1,0%,15%
Cc1nc2ccc(S(=O)(=O)NCC(=O)Nc3ccc(F)cc3F)cc2s1,-3%,-4%
COc1ccc(OC)c(NC(=O)CN2C(=O)CC(C)Sc3ccccc32)c1 (configuration not stated),-4%,-1%
CC1CCN(c2oc(Cc3cccc4ccccc34)nc2C#N)CC1,2%,-3%
CC(=O)c1ccc(N2CCN(C(=O)C3CCN(S(=O)(=O)c4ccc(Br)s4)CC3)CC2)cc1,-3%,-9%
Cc1ccc(NC(=O)Nc2nnc(N(C)C3CCCCC3)s2)c(Cl)c1,-7%,?
Nc1ccc(N2CCN(c3cccc(Cl)c3)CC2)cc1,-6%,16µM*
CC(Oc1ccc(-c2ccccc2)c(F)c1)c1ccn(S(=O)(=O)c2ccc(Cl)cc2)n1 (configuration not stated),11%,?
CCOc1ccc(CCNC(=O)c2cc3c(=O)oc4ccc(C)cc4c3s2)cc1OCC,1%,0%
COC(=O)c1ccc(C23CC4(C2)[C@H](CN(Cc2ccc(-c5ccccc5)cc2)[C@@H]4c2ccccc2)C3c2ccc(Cl)nc2)cc1 (some centres not stated),3%,16µM*
O=C(Nc1ccc2oc(-c3ccccc3)nc2c1)c1ccc2ccccc2c1,-1%,6%
Cc1ccc(CCNC(=O)CCCn2c(=O)c3ccccc3n(Cc3ccccc3C)c2=O)cc1,-2%,-2%
O=C(COc1ccc(Cl)cc1)Nc1nnc(-c2ccc3c(c2)CCCC3)o1,1%,7.9µM*
Cc1ccc(-c2nc(S(=O)(=O)c3ccc(C)cc3)c(SCC(=O)c3ccccc3)o2)cc1,-5%,16µM*
O=C(CNC(=O)C1CCCCC1)Nc1ccccc1Cl,-2%,4%
COc1ccccc1NC(=S)NC(=O)/C=C/c1ccco1,-21%,-29%
CC(=O)[C@H]1CC[C@@H]2[C@H]3CC=C4C[C@@H](O)CC[C@]4(C)[C@H]3CC[C@]12C,-3%,4%
COc1ccc(C(=O)COC(=O)C(Cc2c[nH]c3ccccc23)NC(=O)c2ccc(C(C)(C)C)cc2)cc1 (configuration not stated),-1%,13µM*
CCCCCn1c(CNC(=O)c2cccs2)nc2ccccc21,-5%,17%
COC(=O)[C@@]1(Cc2ccc(OC)cc2)[C@H]2c3cc(C(=O)N4CCCC4)n(CCc4c[nH]c5cc(F)ccc45)c3C[C@H]2CN1C(=O)c1ccccc1,2%,?
Cc1cccc(-n2c(=O)c3c4c(sc3n3cnnc23)CCCC4)c1,-1%,-6%
Cn1cc(-c2cc3n(n2)CCC(=O)N3CC(=O)O)c2ccccc21,-2%,11%
Cc1cc(C)c(S(=O)(=O)N2CCN(c3ccc([N+](=O)[O-])c(NCC4CCCO4)c3)CC2)c(C)c1 (configuration not stated),-8%,?
SMILES,Cruzain inh Det,Cruzain noTriton
COc1ccc(CC(=O)Nc2nc(-c3cccc([N+](=O)[O-])c3)cs2)cc1,1%,20µM*
Cc1csc(NC(=O)CSc2nnc(NC(=O)COc3ccccc3)s2)n1,2%,7.9µM*
CC1(C)C(C=C(Cl)Cl)C1C(=O)Nc1ccc([N+](=O)[O-])cc1 (configuration not stated),13µM*,10µM*
O=C(Nc1nnc(C2CCCCC2)s1)c1ccc(Br)s1,-2%,25µM*
COc1ccc(C(=O)N2CCC3(CCCN(c4cccc(-c5ccccc5)c4)C3)CC2)cc1,-3%,?
O=C(NCc1ccc(Cl)cc1)c1ccc(Cn2cc(C(F)(F)F)ccc2=O)cc1,-8%,5%
Cc1nn(CCCC(=O)Nc2cccc(F)c2)c(=O)c2c1sc1ccccc12,-4%,6%
CN(C)S(=O)(=O)c1ccc(C(=O)Nc2nc(-c3cccs3)cs2)cc1,-7%,9%
Cc1ccccc1Nc1sc(C(=O)c2ccccc2)c(N)c1S(C)(=O)=O,-11%,-8%
COc1ccc(CNS(=O)(=O)c2ccc(-c3cc(C(F)(F)F)on3)s2)cc1OC,1%,-9%
O=C(COC(=O)CNC(=O)c1ccc(Cl)cc1)Nc1ncc(C(F)(F)F)cc1Cl,7.9µM*,4µM*
COc1ccc(Cn2c(=O)c3oc4ccccc4c3n(Cc3ccc(F)cc3)c2=O)cc1,-1%,-1%
COc1ccccc1OCC(=O)NCCc1nc2ccccc2[nH]1,16µM*,13µM*
O=C(Nc1ccccc1)N(CCc1nc2ccccc2[nH]1)C1CCCC1,0%,-6%
Cc1ccc(-n2c(=O)c3ccc(C(=O)NCc4ccccc4Cl)cc3n(CC(=O)Nc3ccc(C)cc3C)c2=O)cc1,-1%,0%
COC(=O)c1ccc(OCC2c3cc(OC)c(OC)cc3CCN2C(=O)c2ccccc2F)cc1 (configuration not stated),9%,?
CCCn1cc(S(=O)(=O)c2ccc(OCC)cc2)c(=O)c2cc(C)ccc21,-3%,-5%
CCC(C)c1ccc(OCC(=O)Nc2ccc3[nH]c(=O)[nH]c3c2)cc1 (configuration not stated),-2%,25µM*
Cc1cccc(NC(=O)c2c(C)cc(C)nc2SCC(=O)Nc2c(C)cc(C)cc2C)c1,0%,0%
Cc1c(C(=O)NCC2COc3ccccc3O2)oc2ccc(S(=O)(=O)N3CCOCC3)cc12 (configuration not stated),-3%,10%
CC[C@H]1NC(=O)c2cc(S(N)(=O)=O)c(Cl)cc2N1,0%,5%
CCOc1ccc2oc(=O)cc(CN3CCN(Cc4ccc(F)cc4)CC3)c2c1,-2%,5%
CCC(C)C(NC(=O)OC(C)(C)C)C(=O)NC(Cc1ccccc1)C(=O)OC (configuration not stated),-3%,-10%
COc1ccc(C2CC(c3ccccc3)=NN2C(=O)COC(=O)c2cc(S(=O)(=O)N3CCOCC3)ccc2Cl)cc1 (configuration not stated),1%,13µM*
O=C(NCc1ccco1)c1ccc(Cn2c(=O)c3sccc3n(Cc3cccc(F)c3)c2=O)cc1,5%,25µM*
SMILES,Cruzain inh Det,Cruzain noTriton
COc1ccc(-c2nc3ccccc3o2)cc1NC(=O)c1ccc(-c2cccc(Cl)c2C)o1,-1%,3%
O=C(OCc1nc2scc(-c3ccccc3)c2c(=O)[nH]1)c1cccc([N+](=O)[O-])c1,-7%,25µM*
COc1ccc(C(C(=O)NC2CCCC2)N(C(=O)c2snc(-c3ccc(F)cc3)c2N)c2cccc(F)c2)cc1 (configuration not stated),-1%,10µM*
Cc1ccc(CCNC(=O)CCS(=O)(=O)c2cc3c(cc2Cl)NC(=O)CO3)cc1,-4%,4%
Cc1ccc(-c2cc(C(=O)Nc3cnn(C45CC6CC(CC(C6)C4)C5)c3)no2)cc1,5%,13µM*
Cc1ccc2ncc(C(=O)c3ccc(C)c(C)c3)c(S(=O)(=O)c3ccccc3)c2c1,-5%,-21%
Nc1c(N=Nc2ccc(-c3ccc(N=Nc4cc(S(=O)(=O)O)c5ccccc5c4N)cc3)cc2)cc(S(=O)(=O)O)c2ccccc12,2.8µM*,?
O=C1c2ccccc2C(=O)C12OC2c1ccc(Cl)cc1 (configuration not stated),-4%,3%
CNc1nc(-c2ccccc2)nc(-c2ccccc2)c1C#N,-2%,7.9µM*
CC(C)(C)C1CCc2c(sc(NC(=O)C3c4ccccc4Oc4ccccc43)c2C(N)=O)C1 (configuration not stated),-8%,10µM*
CCc1ccccc1N1CSC2=C(C#N)C(c3ccccc3F)CC(=O)N2C1 (configuration not stated),-4%,25µM*
CCCCC[C@H](O)/C=C/[C@@H]1[C@@H](C/C=C\CCCC(=O)O)[C@@H](O)C[C@H]1O,0%,?

# Source: PubChem
